Measured values from PubChem BioAssay AID624305 (National Center for Advancing Translational Sciences (NCATS), 2012).
Inconclusive results are not listed. A call without a number means that no potency is given here. Calls of active or inactive are those of the source. Calls come from the whole dose curve; as a rule, active = well fitted activation curve with a large enough effect; inconclusive = small, poorly fitted or top-dose-only effect; inactive = no such curve, though single readings can be large or run the other way.

test: qHTS assay for re-activators of p53 using a Luc reporter: Hit Validation; settings: p53-responsive luciferase reporter cells, luminescence, H1299 line expressing heat-sensitive Ala138Val p53; series mostly up to 46.1 µM; note: nearly all actives have a fitted effect of over 75% in size
Method in brief: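 Hit confirmation with a 1:5 dilution series, at 37 deg C for 24 hrs, in H1299 cells co-expressing temperature-sensitive p53-A138V and p53-responsive luciferase. Nocodazole served as control; luminescence read after 10 min with detection reagent.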
Potency is the fitted concentration of half-maximal effect.

| Structure (SMILES) | Potency | activation |
| --- | --- | --- |
| CCOc1ccc2cc(C#N)c(SCC(=O)OC)nc2c1 | 2.91 µM (active) |  |
| CC(C)(C)c1ccc(/C=N/Nc2ccc(C(=O)O)cc2)cc1 | inactive |  |
| O=C(c1cccc(Br)c1)c1coc2ccc(O)cc12 | 23.1 µM (active) |  |
| c1ccc2oc(C3=NNC(=NC4CC4)SC3)cc2c1 | 0.366 µM (active) |  |
| Cc1cc(NC(=O)c2ccco2)sc1C | 18.4 µM (active) |  |
| OC(COc1ccc2cc(Br)ccc2c1)CN1CCCC1 (stereo not drawn) | inactive |  |
| CCN1CCN(CC(=O)Nc2nc3ccc(C)cc3s2)CC1 | inactive |  |
| COc1ccc(N=C(N)SCc2ccccn2)cc1 | inactive |  |
| O=C(CC1CCCCC1)NCc1ccc(Cl)cc1 | 11.6 µM (active) |  |
| Cc1ccc(C)n1-c1cccc(NC(=O)c2ccccc2)c1 | inactive |  |
| Cc1ccc(-c2cc3nc(C)cc(NCc4ccco4)n3n2)cc1 | 7.31 µM (active) |  |
| O=C(Nc1ccc(-c2nc3cc(Cl)ccc3c(=O)o2)cc1)c1ccco1 | inactive |  |
| CN1CCN(C(=O)CCCN2C(=O)/C(=C/c3ccc(Cl)cc3)SC2=S)CC1 | 9.2 µM (active) |  |
| COCCSc1ccccc1C(=O)Nc1cc(C)ccn1 | inactive |  |
| COc1ccnc(CSC(N)=Nc2ccccc2OC)c1 | inactive |  |
| CCOC(=O)c1cc(-c2ccccc2)sc1NC(=O)CC | inactive |  |
| CCOC(=O)N1CCN(S(=O)(=O)c2ccc(C(=O)NNc3nc4cc(C)cc(C)c4s3)cc2)CC1 |  | 6.68% [at 9.22 µM] (inactive) |
| CCc1cc(C(=O)c2ccc(C)cc2)c(NC(=O)CCl)s1 | inactive |  |
| Cn1c(Cc2cccs2)nnc1SCc1nc2ccccc2[nH]1 | inactive |  |

| Structure (SMILES) | Potency | activation |
| --- | --- | --- |
| Oc1ccccc1-c1cc(-c2ccc3c(c2)OCCO3)n[nH]1 | 0.184 µM (active) |  |
| O=[N+]([O-])c1ccc(NC(=S)NCCc2ccc(F)cc2)cc1 | inactive |  |
| CC(C)/C=C1\CC/C(=C\c2ccc(N(C)C)cc2)C1=O | 2.91 µM (active) |  |
| O=C(COC(=O)c1ccc(-c2nnc(-c3ccccc3)o2)cc1)c1ccccc1 | 2.91 µM (active) |  |
| CCOc1ccc(N2C(=O)c3ccccc3NC2(C)CC)cc1 (stereo not drawn) | 9.2 µM (active) |  |
| CCCCCCC1CC(/C(C)=N\NC(N)=O)OC1=O (stereo not drawn) | inactive |  |
| C(=C\c1nc(-c2ccccc2)no1)/c1ccccc1 | 2.31 µM (active) |  |
| O=C(Nc1ccc(Cl)cc1C(F)(F)F)c1ccccc1 | inactive |  |
| O=C(Nc1ccc(COc2ccccc2)cc1)c1cccc([N+](=O)[O-])c1 | inactive |  |
| CC1CCCN(C(=O)CN2C(=O)c3ccccc3S2(=O)=O)C1 (stereo not drawn) | 23.1 µM (active) |  |
| COc1cc(C(=O)NCCc2cn3ccc(C)cc3n2)cc(OC)c1OC |  | 13.6% [at 9.22 µM] (inactive) |
| C#CCn1c(=NC(=O)c2cccs2)sc2cccc(OCC)c21 | inactive |  |
| O=C(Nc1ccc(Cl)cn1)C1CCN(c2ncnc3c2nc2n3CCCCC2)CC1 | inactive |  |
| O=C(Cc1ccccc1)Nc1ccc(NC(=O)c2cccnc2)cc1 | inactive |  |
| CC(C)(C)NC(=O)C(c1ccc(Cl)cc1)N(CCO)C(=O)c1snc(C(N)=O)c1N (stereo not drawn) | inactive |  |
| O=C1CC(c2ccc3c(c2)OCCO3)Oc2ccc([N+](=O)[O-])cc21 (stereo not drawn) | 2.59 µM (active) |  |
| Cc1ccc(NC(=S)NC(=O)C2CCCC2)c(Br)c1 | 3.66 µM (active) |  |
| CC(/C=C/c1ccccc1)=N/O | inactive |  |
| CC(C)c1ccc(OCC(=O)NC(C)c2ccccc2)cc1 (stereo not drawn) | inactive |  |
